# Bioassay records from PubChem.
# Shown are actives, neighbours in structure and some others; about 3.4% of the full set was active somewhere.
# HIF-2a inh – HIF-2a inhibition; 786-0 RCC cells HIF-2a reporter, luciferase luminescence, overnight; inhibition, % at 18.8 µM; 360,000 compounds, 0.72% hits;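 active = inhibition of the luminescence signal of 40% or more relative to plate controls, in a single-dose primary screen at 18.75 µM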
# MITF TRPM1 inh – inhibitors of MITF-driven TRPM1 promoter in melanoma cells. inhibition, % at 12.5 µM. AID 488899. SK-MEL-5 TRPM1 promoter luciferase, 24 h. 330,000 compounds, 0.83% hits;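 active = mean inhibition across replicates of 60% or more, whatever share of single replicates reaches that level; inconclusive = some that reach 60%, reason not given; inactive = mean inhibition across replicates below 60%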
# TWEAK Fn14 block – blocks TWEAK-Fn14 interaction in a reporter cell assay; TWEAK-stimulated Fn14 reporter cells, luciferase luminescence, 8 h; inhibition, % at 10 µM; 360,000 compounds, 2% hits; AID 1159606; in the data active = inhibition above about 50%
# Shn3 3UTR inh – inhibitors of Schnurri-3 3'UTR reporter in osteoblasts | inhibition, % at 12.5 µM | 360,000 compounds, 0.52% hits | Clone20 osteoblast Shn3 3'UTR firefly luciferase, 24 h;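 active = mean inhibition of at least 75% with every replicate also reaching 75%; inconclusive = mean inhibition at least 75% but some replicate below; inactive = mean inhibition below 75%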;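 also: 0% = median of neutral control wells and 100% = pilot-screen positive control compound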
# TROY signal inh – TROY signaling inhibition | Q293 LMP1-TROYcd NF-kB luciferase reporter, 4 h | inhibition, % at 10 µM | 360,000 compounds, 0.98% hits | AID 1347056;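 active = compounds whose plate-normalised and pattern-corrected inhibition of the luciferase reporter signal at the single screening dose is 50% or more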
# EBV LMP1 NFkB – Epstein-Barr LMP1 NF-kappaB reporter inhibition; 350,000 compounds, 0.69% hits; AID 504558; inhibition, % at 12.5 µM; LMP1-induced NF-kappaB luciferase reporter cells, luminescence; in the data active = inhibition above about 41%; inconclusive = no clear call, values can overlap the other calls;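 also: 0% = neutral control wells and 100% = reference inhibitor control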
# Numbers without * were called inactive; ? = inconclusive; · = no result shown; ! = not active in a repeat.
SMILES,HIF-2a inh,MITF TRPM1 inh,TWEAK Fn14 block,Shn3 3UTR inh,TROY signal inh,EBV LMP1 NFkB
CSc1ccccc1NC(=O)CN1CCCCC1C (stereo unspecified),12.4,8.3,-6.0,-0.1,-0.1,54.9*
O=C(Nc1cccc(Cl)c1)Nc1nnc(CSCCOc2ccc(Cl)cc2)s1,2.2,67.5*,49.7,66.7,51.3*,43.9*
O=C1C(c2ccnc3ccccc23)=C(O)c2ccccc21,-9.8,51.5,94.4*,72.3,58.5*,6.4
OC[C@@H]1CN(Cc2ccc(-c3ccccc3)cc2)C[C@H](n2cnc3c(NCc4ccc(F)cc4)ncnc32)O1,-34.4,·,87.6*,80.6*,50.4*,·
Cc1cn(C2CC(O)C(CO)O2)c(=O)n(Cc2ccccc2)c1=O (stereo unspecified),-1.8,-9.9,11.3,7.6,-16.2,-5.4
CCC(CC)CN1CCC(CN2C(=S)NC[C@@H]2[C@@H](C)CC)CC1,-5.5,12.2,6.6,-24.9,-0.8,4.5
CCOC(=O)c1c(NC(=O)c2ccco2)sc2c1CCCCC2,-68.9,-24.8,-1.9,41.0,-35.2,-10.6
COc1ccc(NC(=O)c2ccc3c(c2)NC(=O)CS3)cc1,-168.0,-50.7,-2.2,-36.1,-27.3,-13.4
O=C(O)c1ccc(OS(=O)(=O)c2ccc(Cl)s2)c(Cl)c1,-13.2,·,-7.2,-6.0,-0.4,6.8
COC1=CC(=O)c2ccccc2C1=O,28.6,101.6*,20.6,35.9,-5.6,-10.1
Nc1ccc(Oc2cccc(Oc3ccc(N)cc3)c2)cc1,90.0*,81.1*,82.4*,45.4,60.2*,37.4
CCCCCCCNC(=O)C1(CC2CC(c3ccc(Cl)cc3)=NO2)CCNCC1 (stereo unspecified),-2.3,88.4*,-78.4,2.3,-46.2,-9.0
O=C(Nc1cccc(Cl)c1)c1ccc(F)c(S(=O)(=O)N2CCN(c3ccccn3)CC2)c1,-2.7,-0.8,59.4*,32.6,33.0,11.6
COCCN(C(=O)c1csnn1)C(C(=O)NC1CCCC1)c1ccc(C)cc1 (stereo unspecified),1.7,-3.0,-5.1,7.3,-0.9,-18.3
COc1ccc(C(C(=O)NC2CCCC2)n2c(C3CCN(C(C)=O)CC3)nc3ccccc32)cc1 (stereo unspecified),-175.8,·,·,·,·,·
O=C(Cc1ccccc1)NNC(=O)Nc1cccc(Cl)c1,23.1,-3.4,1.2,-3.9,2.1,2.1
CCCn1c(SCC(=O)N2c3ccccc3Sc3ccccc32)nc2c1c(=O)n(C)c(=O)n2C,15.7,-0.2,-24.6,6.9,50.2*,14.1
COc1ccc(-c2noc(-c3ccccc3-c3ccccc3)n2)cc1,-43.7,-12.3,2.3,1.5,-21.2,6.8
CCO[C@@H]1OC(C(=O)O)=C[C@H](c2ccc(Br)cc2)[C@H]1CCCO,7.3,-5.2,4.5,0.8,-12.3,-5.1
CCN1C(=O)/C(=C/N(C(C)=O)c2ccccc2)N(c2ccccc2)C1=S,86.4*,5.5,10.6,-20.7,15.6,-6.5
NC(=O)c1c(NC(=O)c2ccco2)sc2c1CCC2,-419.9,-58.1,18.1,-52.5,-35.0,-57.7
Cc1cc(N/N=C/c2ccc(O)cc2O)nc(-c2ccccc2O)n1,-190.4,5.7,65.4*,20.4,19.8,-1.9
Cc1cccc(C)c1-n1nnnc1C1(C)CCC(=O)N1c1ccc(N2CCOCC2)cc1 (stereo unspecified),1.4,·,2.7,·,-3.8,·
O=C(NCCCN1CCCC1=O)c1cccc(S(=O)(=O)N2CCN(c3ccc(F)cc3)CC2)c1,5.5,12.6,1.7,23.2,13.6,10.7
O=C(O)C(O)c1ccccc1 (stereo unspecified),6.5,-6.5,21.7,6.0,1.1,82.8*!
SMILES,HIF-2a inh,MITF TRPM1 inh,TWEAK Fn14 block,Shn3 3UTR inh,TROY signal inh,EBV LMP1 NFkB
Cc1nc(Oc2ccc(S(=O)(=O)N3CCOCC3)cc2Cl)c2c3c(sc2n1)CCCC3,27.7,8.2,60.1*,16.3,29.3,9.2
O=[N+]([O-])c1cnc2ccccc2c1,-15.6,10.0,0.0,0.8,-2.8,-3.3
CC[C@H](C)Cc1cn([C@@H](CCCCN)C(=O)NCCCCCCCCCCC(=O)N2CCNCC2)nn1,-6.9,-2.2,-1.5,10.1,-8.3,-3.6
C=C1C(=O)C23C(O)C1CCC2C12CCCC(C)(COC(C)=O)C1C(O)C3(O)OC2 (stereo unspecified),93.1*,97.1*,101.1*,94.5*,76.8*,?
O=C(NC(=S)NCc1ccco1)c1ccccc1[N+](=O)[O-],7.0,-3.6,2.0,6.6,18.0,·
CC(C)Nc1ncnc2c1ncn2[C@H]1CN(CCN2CCOCC2)C[C@@H](CO)O1,2.4,·,-2.2,20.6,3.3,·
Cn1c(CC(=O)Nc2ccccc2Cl)nnc1SCC(=O)NC1=NCCS1,14.4,-7.0,-0.9,-4.7,2.1,-0.1
Cc1[nH]c2c(ccc3ccccc32)c1C1C(CCN)C1(C)C (stereo unspecified),1.5,71.1*,21.4,13.4,4.7,-56.1
COc1ccc(C(=O)Sc2ccc(C)cc2)cc1OC,-69.0,-34.8,27.7,-53.6,1.3,0.8
CCCC(=O)C1=C(O)C(C(=O)OC)C(C)(C)CC1=Nc1ccc(C)cc1 (stereo unspecified),18.5,2.1,-3.5,7.9,0.9,2.7
C(=C\c1ccccc1)/CN1CCN(C(c2nnnn2-c2ccc3c(c2)OCCO3)C2CC2)CC1 (stereo unspecified),9.1,·,57.6*,20.8,21.8,·
CNS(=O)(=O)c1cccc(C(=O)OCc2cc(C(C)=O)ccc2OC)c1,1.4,5.2,5.2,81.8*,-2.8,0.7
COC(=O)C1=C(C)N(Cc2ccccc2)C(=NCc2ccccc2)N[C@H]1c1cccc(F)c1,6.5,51.3,-1.3,-0.3,-9.9,2.0
COc1ccc(N2CCN(C(=O)Cn3cncn3)CC2)cc1,19.3,-2.2,2.8,11.4,-20.4,4.1
Cc1cc(C)c(S(=O)(=O)N2CCN(C(=O)c3ccc4c(c3)OCO4)CC2)c(C)c1,15.3,12.2,-0.4,7.5,14.2,4.7
CCOc1ccccc1CN1CCCC(CNC(=O)Cc2ccc(OC)cc2)C1 (stereo unspecified),12.1,-7.3,-9.7,10.3,12.7,1.9
CCOc1cccc2sc(N(CCCN(C)C)C(=O)c3ccc(S(=O)(=O)N(C)Cc4ccccc4)cc3)nc12,3.4,94.5*,8.1,50.3,8.0,-29.6
CS(=O)(=O)c1ccc2nc(NC(=O)c3ccc(Cn4cc(Br)cn4)o3)sc2c1,-71.7,0.6,2.4,-18.1,-9.7,10.8
Nc1cccc(-c2cc3ccccc3oc2=O)c1,40.8*,21.5,59.6*,9.8,66.9*,21.7
O=C(CSc1cccc2cccnc12)N1CCCC1,3.2,32.1,66.6*,39.5,-24.3,-2.3
CCOc1ccc(Br)cc1C1C(C(=O)OC)=C(N)Oc2cc(N(C)C)ccc21 (stereo unspecified),-2.6,30.7,52.8*,13.1,4.7,-5.6
CCCCn1c(N)c(N(CCC(C)C)C(=O)COC(=O)/C=C/c2ccc(F)cc2)c(=O)[nH]c1=O,12.4,48.7,1.8,15.4,2.4,21.8
CCOc1ccc(NC(=O)Cn2cc(C(C)=O)c3ccccc32)cc1,3.6,11.6,18.6,34.5,8.5,12.2
COc1ccc(C(=O)CC(=O)C(=O)Nc2ccc(C)cc2Cl)cc1,11.1,12.2,51.6*,6.9,-14.2,6.5
